We go through 45 sequences from article PMC7819943, “Rice protein-binding microarrays: a tool to detect cis-acting elements near promoter regions in rice”.

The full ranking holds about 39,000 sequences; the median of “fluorescence intensity (a.u.)” is about 4,300, and the highest 2% start at about 39,000. This excerpt belongs to a sample that is enriched for the highest values.

This assay concerns the target T1, OsSMF1 (Oryza sativa, UniProt Q6ZLB0 1-436).
T1 sequence: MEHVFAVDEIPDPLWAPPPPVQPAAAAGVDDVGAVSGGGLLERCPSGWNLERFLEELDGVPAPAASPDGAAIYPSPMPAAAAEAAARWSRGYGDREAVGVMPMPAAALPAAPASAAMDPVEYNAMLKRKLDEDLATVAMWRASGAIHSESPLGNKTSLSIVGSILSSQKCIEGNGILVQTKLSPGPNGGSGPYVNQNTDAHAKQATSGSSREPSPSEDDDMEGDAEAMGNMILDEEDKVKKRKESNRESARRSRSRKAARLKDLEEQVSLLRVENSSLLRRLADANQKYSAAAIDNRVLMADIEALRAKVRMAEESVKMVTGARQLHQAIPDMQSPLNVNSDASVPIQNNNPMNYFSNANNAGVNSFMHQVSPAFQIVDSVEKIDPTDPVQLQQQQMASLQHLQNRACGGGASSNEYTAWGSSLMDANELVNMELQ
Put plainly: protein-binding microarray (RPBM); PBS, 2% BSA, 51.3 ng/ul salmon testes DNA, 50 uM zinc acetate, 200 nM TF, 25 C, 1 h; high values mean tight binding. Conditions: protein: recombinant; tags: N-terminal polyhistidine and DsRed monomer fusion (pET32a); chain copies: 2; label: CyDye5-dUTP incorporated in the synthesized complementary strand; 3' TTTTT single-stranded linker to array surface; dsDNA, one strand shown. Put shortly:
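Polyhistidine-tagged DsRed fusions of transcription factors, joined at the N-terminus, were expressed in E. coli BL21-CodonPlus and isolated on Ni–NTA. They were incubated at 200 nM for 1 h at 25 °C on a custom Agilent array, double-stranded and BSA-blocked, in PBS with 2% BSA, salmon testes DNA and 50 µM zinc acetate. The binding signal is per-feature fluorescence intensity (arbitrary units) read on an Axon 4000B scanner after washing.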
For the sequence “AGGTTCGCAGTTCCACGCATCCCACCATCACCACACCACGCGGAGTCACCTAGTGCAG”, the binding signal is 5160 fluorescence intensity (a.u.). Turning to “ATTTTGACTGATGTGACGTTTGCGTGGCTGGTTTGATTAGCGGAGTCACCTAGTGCAG”, the binding signal was 4770 fluorescence intensity (a.u.). Under “TTTGCTCGTTGGCAGCGGCCAGCAGGCACGTGTAACGGCGCGGAGTCACCTAGTGCAG” stands 4190 fluorescence intensity (a.u.).

“CGCCTCCGTGGACCCGGTCCACGGGGAGATTACACCTTCACGGAGTCACCTAGTGCAG”: the binding signal is 57600 fluorescence intensity (a.u.).

As to “CCAGTACATTTTGTACTACTACTTCGAACGGGCATGGTCGCGGAGTCACCTAGTGCAG”, the binding signal is 29700 fluorescence intensity (a.u.). In the case of “GGGCTCCCTCCACCGCCGCCTCCGCCACCGCCTCGCCGCCCGGAGTCACCTAGTGCAG”, the binding signal was 3150 fluorescence intensity (a.u.). With “CATCCACGTGGTGCCGCACCTAACCAGCGTAGCAGTTGCTCGGAGTCACCTAGTGCAG”, the binding signal was 5710 fluorescence intensity (a.u.). As for “TGTGTTCTCAATTTTGCGTGTTCTCAATGACACGTGAACACGGAGTCACCTAGTGCAG”, the binding signal is 5630 fluorescence intensity (a.u.). As to “TGGGCCCACCCCTCCACTCGCCCTCCTCTTCCCGCCACGTCGGAGTCACCTAGTGCAG”, the binding signal was 6190 fluorescence intensity (a.u.). As for “CAAACAAGCCACGTAGATGCCACGTCATCCAAAACCGCCTCGGAGTCACCTAGTGCAG”, the binding signal was 29600 fluorescence intensity (a.u.). With “CCCTCCCTCCGCCTCCGCCCATCCAATTTCTTACCCCGTTCGGAGTCACCTAGTGCAG”, the binding signal was 3230 fluorescence intensity (a.u.). With “AAAGTCCGCTCGTGTTATTGGTAATTGAACTACTAAGCTACGGAGTCACCTAGTGCAG”, the binding signal is 41300 fluorescence intensity (a.u.).

Take “AATCAGATGATCGGTGCTGCAGCCATCATTGAAGCCTGTGCGGAGTCACCTAGTGCAG”: the binding signal is 3400 fluorescence intensity (a.u.). Regarding “AGAAGACGATCTCCTGAGACAAATTGCCAAAATTAAAGAACGGAGTCACCTAGTGCAG”, the binding signal is 4830 fluorescence intensity (a.u.). On to “AAAACTTGCAACTGCAATTCATGTCAATTTGCCACATCACCGGAGTCACCTAGTGCAG”, for which the binding signal was 13200 fluorescence intensity (a.u.). Regarding “CTAACCACGCCCGCCACGTACGCCGCCTCTGGGACCCCGACGGAGTCACCTAGTGCAG”, the binding signal is 5440 fluorescence intensity (a.u.). The figure for “AATCGCGAGATATCCACGTGAGATTGCGCAGCGAGACGCGCGGAGTCACCTAGTGCAG” is 5140 fluorescence intensity (a.u.); for “ATGTTTGTGAAGTGACATATCACATATTGATCTATCATACCGGAGTCACCTAGTGCAG” it is 5200 fluorescence intensity (a.u.); for “GAGTTGAGTTTAGACTTTCTAGAGTGGTATATGTATGTTTCGGAGTCACCTAGTGCAG” it is 40900 fluorescence intensity (a.u.). “TCCACCACCGCCTGCCTCCATCCACCTCCACTGCAACCTCCGGAGTCACCTAGTGCAG”: the binding signal was 3670 fluorescence intensity (a.u.). Regarding “TCGATTTACTGACAAAATTGTATCCCAAAACAATGGCTTACGGAGTCACCTAGTGCAG”, the binding signal is 33700 fluorescence intensity (a.u.). On to “ACTTGATCAGCACACTCTGGTGACATGACAGCTGTAAAGTCGGAGTCACCTAGTGCAG”, for which the binding signal is 4180 fluorescence intensity (a.u.). “AACAGCTCAATTAATTAATCGCCCACACCGAAGCGCGCACCGGAGTCACCTAGTGCAG”: the binding signal is 39800 fluorescence intensity (a.u.). Regarding “GTGTGTGTATGACAGGTGGGACCATATATTAATAGTGTAGCGGAGTCACCTAGTGCAG”, the binding signal is 3480 fluorescence intensity (a.u.).

Regarding “TGGCCATCGCCTACGGTGAGCAGTCATCGTCGTCCATCCGCGGAGTCACCTAGTGCAG”, the binding signal is 4090 fluorescence intensity (a.u.).

As for “AGAGGCGAAATCGCGGCTACGGAGGCGGCGGCGGTGGCGGCGGAGTCACCTAGTGCAG”, the binding signal is 3390 fluorescence intensity (a.u.).

Regarding “GATAAATATAGGAATGTTTATAATACTAAATTAATTTAATCGGAGTCACCTAGTGCAG”, the binding signal was 28300 fluorescence intensity (a.u.). For “CAGTCAGTCAGTAGGTTCCCAGAATTTTCTCCCTGCAAACCGGAGTCACCTAGTGCAG”, the binding signal was 50200 fluorescence intensity (a.u.). For “CAGCCGGGCCCACGTGTCAGTGAGTGCGTGACGCGTCAGCCGGAGTCACCTAGTGCAG”, the binding signal was 15200 fluorescence intensity (a.u.). Under “TACTTCTACCTACCTTACCAAGTCCTGACAGTTACAACGTCGGAGTCACCTAGTGCAG” stands 55400 fluorescence intensity (a.u.). Turning to “AGCCTTGTCATGTAAACCTATCCTTTTGAGACACGTGCGTCGGAGTCACCTAGTGCAG”, the binding signal is 5780 fluorescence intensity (a.u.). Consider “GTCATGGATCAAATCATCATGTATATCATCCGTCGTCGTGCGGAGTCACCTAGTGCAG”, for which the binding signal is 3180 fluorescence intensity (a.u.).

With “CCATATAGGAATTTAAAACTAACTAAAATTCGGAATAAACCGGAGTCACCTAGTGCAG”, the binding signal was 3400 fluorescence intensity (a.u.). Turning to “GTACAGCAGGAATCGCTGCTGGCGTCGCTTCGTCGGTTGTCGGAGTCACCTAGTGCAG”, the binding signal is 65100 fluorescence intensity (a.u.).

With “GAGAGAGAGAGAGGGATTTCCCCTTGGCTCCGCGTCGATACGGAGTCACCTAGTGCAG”, the binding signal was 3520 fluorescence intensity (a.u.). Under “TATATATGGCCTTTGGTCTGCATAGCTGTCCACGTCATCACGGAGTCACCTAGTGCAG” stands 42200 fluorescence intensity (a.u.). With “AGCGTCACCTCAATGCCACGTGTGATAAAGACCTAGTTAACGGAGTCACCTAGTGCAG”, the binding signal is 17200 fluorescence intensity (a.u.).

Take “ATGTCGTAGCTTTTAATTATATACTACTATAAATTTGATTCGGAGTCACCTAGTGCAG”: the binding signal is 43700 fluorescence intensity (a.u.). Take “ACCGCCGGTCCACTCACCCCTAACCCTAGCCGCTGCCGCCCGGAGTCACCTAGTGCAG”: the binding signal is 4020 fluorescence intensity (a.u.). The figure for “AGGGAAAAGAGGAGACGGGAGGAAAGGAACGGAGGAGATGCGGAGTCACCTAGTGCAG” is 3340 fluorescence intensity (a.u.). “CCATCTTCATCTCCATATCTTCTCCTCCTCGCGTCGGCAGCGGAGTCACCTAGTGCAG”: the binding signal is 3270 fluorescence intensity (a.u.). For “CCCTAGTCTCCTCCCTTGTACATAGGCAAATCCATACGCACGGAGTCACCTAGTGCAG”, the binding signal is 3640 fluorescence intensity (a.u.).

On to “AAACGATGACTGTTAAATAGGGATTAAAAGGAAAGGATGGCGGAGTCACCTAGTGCAG”, for which the binding signal was 41200 fluorescence intensity (a.u.). Under “TAGTTAATAAAAGTCAAAATGAAGTCACAATTTGCCACGTCGGAGTCACCTAGTGCAG” stands 8180 fluorescence intensity (a.u.); under “ACAAACTTCCAACTTTTCTATCACATCGTTCCAATTTCAACGGAGTCACCTAGTGCAG”, 22100 fluorescence intensity (a.u.).
